Data reported in PubChem BioAssay (Tox21).
Results filed as inconclusive are left out. Activity calls are given as the source filed them. Unless noted, calls come from the whole dose curve; as a rule, active = well fitted cell-killing curve with a large enough effect in the repeat runs; inconclusive = weak or mixed curves, or effect the other way; inactive = no such curve, though single readings can be large or run the other way.

Legend:
[1] = biological target: Bile acid receptor (Homo sapiens) (UniProt Q96RI1); assay: qHTS assay to identify small molecule antagonists of the farnesoid-X-receptor (FXR) signaling pathway (AID 743217; active = well fitted inhibition curve with a large enough effect in the signal ratio in the repeat runs, not every such curve was filed as active; the % refers to the signal ratio); details: HEK293T FXR-UAS-bla, beta-lactamase ratio, CDCA-stimulated, 16 h; series mostly up to 62.6 µM
Chain of Bile acid receptor (Homo sapiens) (Q96RI1 whole entry, looked up): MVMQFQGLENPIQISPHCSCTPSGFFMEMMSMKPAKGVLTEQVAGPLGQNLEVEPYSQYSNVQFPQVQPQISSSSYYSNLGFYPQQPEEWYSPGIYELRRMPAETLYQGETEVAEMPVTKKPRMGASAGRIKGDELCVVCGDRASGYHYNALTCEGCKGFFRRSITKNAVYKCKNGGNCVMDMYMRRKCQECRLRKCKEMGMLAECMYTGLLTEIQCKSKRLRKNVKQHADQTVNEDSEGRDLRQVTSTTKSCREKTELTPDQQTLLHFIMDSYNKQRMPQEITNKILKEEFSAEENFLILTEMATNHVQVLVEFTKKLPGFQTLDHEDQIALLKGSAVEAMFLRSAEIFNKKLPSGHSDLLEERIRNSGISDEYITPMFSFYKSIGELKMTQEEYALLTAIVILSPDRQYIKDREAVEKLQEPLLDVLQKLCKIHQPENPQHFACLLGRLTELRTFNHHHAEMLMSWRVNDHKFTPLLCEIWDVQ
Method in brief: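 Antagonist mode: chenodeoxycholic acid at 50 uM final stimulates a UAS-driven beta-lactamase reporter in HEK 293T FXR-bla cells during 16 h, 37C compound exposure. Read-out is FRET substrate fluorescence after 2 h at room temperature.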

[2] = qHTS assay to identify small molecule agonists of the farnesoid-X-receptor (FXR) signaling pathway - cell viability counter screen (AID 743218); details: FXR-bla HEK293T viability, CellTiter-Glo luminescence, 16 h; series mostly up to 62.6 µM; note: nearly all actives have a fitted effect of over 45% in size; note: potency is the fitted concentration of half-maximal effect
Method in brief: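 Viability counter screen in the same wells: CellTiter-Glo luminescence, 30 min room-temperature incubation, measured after the beta-lactamase read. Cells were GeneBLAzer FXR-UAS-bla HEK 293T, compound-treated 16 h at 37C.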

[3] = qHTS assay to identify small molecule antagonists of the farnesoid-X-receptor (FXR) signaling pathway - cell viability counter screen (AID 743221; active = well fitted cell-killing curve with a large enough effect in the repeat runs, not every such curve was filed as active; note: nearly all actives have a fitted effect of over 50% in size; note: potency is the fitted concentration of half-maximal effect); details: FXR-bla HEK293T viability, CellTiter-Glo luminescence, 16 h; series mostly up to 62.6 µM
Method in brief: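 Compound effects on cell number were measured as CellTiter-Glo luminescence in HEK 293T cells expressing FXR-UAS-bla, after 16 h at 37 C with 50 uM CDCA (final).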

[4] = qHTS assay to identify small molecule agonists of the vitamin D receptor (VDR) signaling pathway - cell viability counter screen (AID 743224); details: VDR-bla HEK293T viability, CellTiter-Glo luminescence, 16 h; series mostly up to 62.6 µM; note: nearly all actives have a fitted effect of over 50% in size
Method in brief: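 Counter screen run in the same wells as the VDR-bla reporter assay: CellTiter-Glo luminescence, 30 min at room temperature, after 16 h compound treatment at 37C of cells pre-plated for 4 h.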

[5] = biological target: Peroxisome proliferator-activated receptor delta (Homo sapiens) (UniProt Q03181); assay: qHTS assay to identify small molecule antagonists of the peroxisome proliferator-activated receptor delta (PPARd) signaling pathway (AID 743215; active = well fitted inhibition curve with a large enough effect in the signal ratio in the repeat runs, not every such curve was filed as active; the % refers to the signal ratio;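 note: cells stimulated with agonist L165041 at 300 nM final during compound exposure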; note: potency is the fitted concentration of half-maximal effect); details: HEK293H PPARd-UAS-bla, beta-lactamase FRET ratio, antagonist, 17 h; series mostly up to 62 µM
Chain of Peroxisome proliferator-activated receptor delta (Homo sapiens) (Q03181 whole entry, looked up): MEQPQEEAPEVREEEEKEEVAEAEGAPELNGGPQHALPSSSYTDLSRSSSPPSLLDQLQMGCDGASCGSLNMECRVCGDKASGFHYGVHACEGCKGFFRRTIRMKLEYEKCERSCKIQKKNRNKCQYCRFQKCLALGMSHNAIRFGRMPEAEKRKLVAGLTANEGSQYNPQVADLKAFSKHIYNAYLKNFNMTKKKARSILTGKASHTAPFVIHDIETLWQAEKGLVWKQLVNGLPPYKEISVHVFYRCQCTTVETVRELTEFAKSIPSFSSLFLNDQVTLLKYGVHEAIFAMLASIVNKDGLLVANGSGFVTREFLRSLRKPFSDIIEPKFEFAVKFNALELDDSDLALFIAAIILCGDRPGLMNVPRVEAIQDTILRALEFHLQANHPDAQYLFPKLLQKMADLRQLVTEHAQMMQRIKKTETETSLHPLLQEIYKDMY
Method in brief: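 Agonist L165041 (300 nM final) added with compound to PPARd-bla HEK293H UAS-bla reporter cells; 17 h incubation at 37 C. Read-out: LiveBLAzer FRET substrate, 2 h at room temperature, fluorescence intensity.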

[6] = biological target: Bile acid receptor (Homo sapiens) (UniProt Q96RI1); assay: qHTS assay to identify small molecule agonists of the farnesoid-X-receptor (FXR) signaling pathway (AID 743220; active = well fitted activation curve with a large enough effect in the signal ratio in the repeat runs, not every such curve was filed as active; the % refers to the signal ratio); details: HEK293T FXR-UAS-bla, beta-lactamase FRET ratio, 16 h; series mostly up to 62.6 µM
Method in brief: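 FXR-UAS-bla HEK 293T cells carrying a UAS-driven beta-lactamase reporter were plated for 5 h at 37C/5% CO2, then exposed to DMSO-dissolved Tox21 10K compounds for 16 h at 37C. A LiveBLAzer B/G FRET substrate was loaded for 2 h at room temperature before fluorescence reading.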

[7] = biological target: Vitamin D3 receptor (Homo sapiens) (UniProt P11473); assay: qHTS assay to identify small molecule antagonists of the vitamin D receptor (VDR) signaling pathway (AID 743223; active = well fitted inhibition curve with a large enough effect in the signal ratio in the repeat runs, not every such curve was filed as active; the % refers to the signal ratio); details: VDR-UAS-bla HEK293T, beta-lactamase FRET ratio, 16 h; series mostly up to 61 µM
Chain of Vitamin D3 receptor (Homo sapiens) (P11473 whole entry, looked up): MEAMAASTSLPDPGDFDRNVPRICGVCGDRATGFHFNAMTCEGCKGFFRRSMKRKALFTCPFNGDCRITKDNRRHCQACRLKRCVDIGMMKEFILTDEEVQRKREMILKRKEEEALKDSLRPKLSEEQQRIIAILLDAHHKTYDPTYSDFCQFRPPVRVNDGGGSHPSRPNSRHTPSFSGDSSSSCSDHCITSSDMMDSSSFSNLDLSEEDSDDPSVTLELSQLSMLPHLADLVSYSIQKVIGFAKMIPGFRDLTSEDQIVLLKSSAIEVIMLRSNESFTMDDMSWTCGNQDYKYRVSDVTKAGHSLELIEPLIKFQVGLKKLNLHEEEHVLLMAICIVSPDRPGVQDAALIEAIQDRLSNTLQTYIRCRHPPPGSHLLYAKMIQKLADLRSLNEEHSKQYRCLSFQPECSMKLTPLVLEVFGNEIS
Method in brief: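 Beta-lactamase activity in VDR-bla cells is measured by FRET substrate fluorescence (2 h, room temperature) after cells spend 16 h at 37C with test compound and 3 nM final 1alpha,25-dihydroxyvitamin D3.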

[8] = biological target: Vitamin D3 receptor (Homo sapiens) (UniProt P11473); assay: qHTS assay to identify small molecule agonists of the vitamin D receptor (VDR) signaling pathway (AID 743222; calls by dose curve); details: HEK293T VDR-UAS-bla, beta-lactamase FRET ratio, 16 h; series mostly up to 63.5 µM
Method in brief: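 Agonist mode, beta-lactamase reporter: fluorescence from LiveBLAzer B/G FRET substrate (2 h, room temperature) read after 16 h compound treatment at 37 C of VDR-bla cells, which were pre-incubated 4 h after seeding.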
% is set by controls: 0 for no effect and ±100 for the full control effect.

COc1cc(C(C)C)c2c(c1)S(=O)(=O)N(COc1cc(=O)n3cccc(OCCN4CCCCC4)c3n1)C2=O
inactive: Potency [1] | Potency [2] | Potency [3] | Potency [4]

CC(C)(C)c1cc(/C=C2\SC(=N)NC2=O)cc(C(C)(C)C)c1O
active: Potency [2] 43.6 µM

C=CC(=O)OCCC#N
inactive: Potency [5] | Potency [1] | Potency [2] | Potency [6] | Potency [3] | Potency [7] | Potency [4]

COc1cccc(CCc2ccccc2OCC(CN(C)C)OC(=O)CCC(=O)O)c1 (stereo not given)
inactive: Potency [5] | Potency [1] | Potency [2] | Potency [6] | Potency [8] | Potency [7] | Potency [4]

Cc1nc(Nc2ncc(C(=O)Nc3c(C)cccc3Cl)s2)cc(N2CCN(CCO)CC2)n1
inactive: Potency [6]
active: Potency [5] 0.473 µM

CCCCCCCCCC(=O)N(C)C
inactive: Potency [1] | Potency [2] | Potency [6] | Potency [3] | Potency [7] | Potency [4]

[O]=[Zr]
inactive: Potency [1] | Potency [2] | Potency [6] | Potency [3]

CCCCCCCCCCCC(=O)N(CC)CC
inactive: Potency [5] | Potency [1] | Potency [6] | Potency [3] | Potency [8] | Potency [7]

N[C@@H](CSSC[C@H](N)C(=O)O)C(=O)O
inactive: activity change, negative = inhibition [1] 8.01% [at 0.55 µM] | viability change, negative = cytotoxic [2] -3.16% [at 0.55 µM] | activation [6] -0.652% [at 0.55 µM] | activity change, negative = cytotoxicity [3] 5.98% [at 0.55 µM]

O=C1OC(=O)c2cccc3cccc1c23
inactive: Potency [5] | Potency [2] | Potency [3] | Potency [4]

O=C(Nc1ccc(Cl)cc1)Nc1ccc(Cl)c(C(F)(F)F)c1
inactive: Potency [6]
active: Potency [5] 26.6 µM | Potency [3] 16.8 µM

NC(=O)c1nc(-c2cccc(-c3cc(F)ccc3OCC(F)(F)C(F)(F)F)c2)n[nH]1
active: Potency [5] 54.9 µM
inactive: Potency [6]
